“And” between values parts separate entries of the source, which are not always exact repeats. Equal values may be shown once. Results filed as inconclusive are left out. A structure can be active in one record and inactive in another. The source made the active and inactive calls. Unless noted, calls follow the shape of the dose curve; as a rule, active = well fitted curve in the direction sought with a large enough effect; inconclusive = small, poorly fitted or top-dose-only effect, or another doubt; inactive = no such curve, though single readings can be large; an effect the other way counts as inactive or inconclusive.
Key:
[1] = target: Voltage-gated inwardly rectifying potassium channel KCNH2 (Homo sapiens) (UniProt Q12809); assay: qHTS Assay for Small Molecule Inhibitors of the Human hERG Channel Activity (AID 588834); details: U2OS BacMam hERG, FluxOR thallium flux fluorescence; series mostly up to 46.1 µM;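 also: lower thallium flux fluorescence means stronger hERG block; nearly all actives have a fitted effect of over 50% in size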; also: potency is read from the fitted curve at half-maximal effect
How it was run: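 Thallium-flux (FluxOR) read-out on FDSS: fluorescence read 10 s before and 2 min after stimulation buffer. hERG-BacMam-transduced U2OS cells, compound exposure about 10 min. AC50 by standard Hill equation.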

[2] = target: Luciferin 4-monooxygenase (Photinus pyralis) (UniProt P08659); assay: Biochemical firefly luciferase enzyme assay for NPC (AID 624030); also: nearly all actives have a fitted effect of over 70% in size; also: potency is read from the fitted curve at half-maximal effect; details: purified P. pyralis luciferase, luminescence, 5 min; series mostly up to 58.6 µM
How it was run: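 Direct inhibition of firefly luciferase enzyme (10 nM final, 50 mM Tris Acetate) assessed by luminescence within 5 minutes. Percent activity scaled between DMSO and PTC124 positive control, with concentration-effect curves classified by fit quality and response.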

[3] = S16 Schwann cell viability assay (CellTiter-Glo assay) (AID 624031); details: S16 rat Schwann cells viability, 24 h; series mostly up to 57.5 µM; also: nearly all actives have a fitted effect of over 70% in size; also: potency is read from the fitted curve at half-maximal effect
How it was run: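 Native S16 rat Schwann cells in DMEM/10% FBS without phenol red were incubated overnight, then exposed to compounds for 24 h at 37 °C/5% CO2. Viability was read as ATP luminescence (CellTiter-Glo), normalized to no-cell wells and DMSO (0%).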

[4] = S16 Schwann cell PMP22 intronic element firefly luciferase assay (AID 624032); details: S16 rat Schwann cells, PMP22 element FLuc, 24 h; series mostly up to 57.5 µM; also: nearly all actives have a fitted effect of over 30% in size; also: potency is read from the fitted curve at half-maximal effect
How it was run: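 Luciferase reporter of PMP22 intronic-element expression in stably transfected S16 rat Schwann cells, read by ONE-Glo luminescence after 24 h compound exposure at 37 C. Activity scaled between DMSO (0%) and positive-control PTC124; concentration-effect curves quality-classified.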

[5] = target: Glutaminase kidney isoform, mitochondrial (Homo sapiens) (UniProt O94925); assay: qHTS for Inhibitors of Glutaminase (GLS): LOPAC Validation (AID 624146); details: glutaminase enzyme activity inhibition; series mostly up to 46.1 µM;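 also: glutamate product detected by oxidase and peroxidase coupled Amplex red fluorescence gain; % is scaled to controls: 0 for no effect and ±100 for the full control effect; nearly all actives have a fitted effect of over 60% in size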
How it was run: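 Read-out is an Amplex red fluorescence increase coupled through glutamate oxidase and HRP, measured before and after 30 min room-temperature incubation. hKGA is in 45 mM KH2PO4 (pH 8.2) with 0.02% Tween-20; glutamine added as 1mM solution.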

[6] = qHTS of Trypanosoma Brucei Inhibitors: LOPAC Validation (AID 624147); details: purified enzyme assay, luminescence, 45 min; series mostly up to 57.5 µM; also: 0% is about no effect
How it was run: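 TbPYK + substrate in 50 mM TEA pH 7.2, 100 mM KCl, 10 mM MgCl2, 0.05% BSA, 0.01% Tween-20; cpd pinned; ADP 130 uM final; 45 min RT; Kinase-Glo Plus 10 min; luminescence endpoint.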

[7] = qHTS assay for small molecule antagonists of retinoid X receptor alpha signaling (AID 588546; active = well fitted inhibition curve with a large enough effect in the signal ratio, with a control signal flat, not every such curve was filed as active; the % refers to the signal ratio;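 also: cells stimulated with 9-cis-retinoic acid as agonist; % is scaled to controls: 0 for no effect and ±100 for the full control effect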); details: HEK293T RXRa-UAS-bla, beta-lactamase ratio, antagonist mode; measured here: W530 green channel, cytotoxicity proxy
How it was run: (§1)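 Beta-lactamase reporter inhibition, read as CCF4 fluorescence ratio (ex 405, em 460/530 nm) after 2 h at RT. HEK293T UAS-bla cells, 2500/well, were stimulated with 9-cis-RA at 500 or 100 nM final alongside test compound for 18 h at 37 C.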

[8] = target: Retinoic acid receptor RXR-alpha (Homo sapiens) (UniProt P19793); assay: as above; details: HEK293T RXRa-UAS-bla, beta-lactamase ratio, antagonist mode
How it was run: as §1

[9] = target: Thyroid hormone receptor beta (Homo sapiens) (UniProt P10828); assay: qHTS assay for small molecule antagonists of thyroid hormone receptor beta signaling (AID 588547; active = well fitted inhibition curve with a large enough effect in the signal ratio, with a control signal flat, not every such curve was filed as active; the % refers to the signal ratio;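 also: cells stimulated with 0.4 nM T3 agonist during compound exposure; % is scaled to controls: 0 for no effect and ±100 for the full control effect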); details: TR-UAS-bla HEK293, beta-lactamase ratio, antagonist mode, 18 h
How it was run: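 Inhibition of T3-driven (0.4nM final) beta-lactamase reporter activity was measured over 0.59 nM to 92 uM compound after 18 h at 37 C. The cells were GripTite HEK293 TR-UAS-bla in charcoal/dextran-stripped serum, with CCF4 ratio read-out and IC50 from Hill fits.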

[10] = S16 Schwann cell PMP22 intronic element beta-lactamase assay (AID 624044; calls by dose curve; also: nearly all actives have a fitted effect of over 15% in size; also: potency is read from the fitted curve at half-maximal effect); details: S16 rat Schwann cells, PMP22 element beta-lactamase FRET, 24 h; series mostly up to 38.3 µM
How it was run: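 Beta-lactamase reporter under a PMP22 intronic regulatory element in stable S16 rat Schwann cells; 24 h compound exposure. 460 nm blue signal normalized between DMSO (0%) and potassium clavulanate, with 535 nm FRET tracking viability; curves classed by r2 and response.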

Thyroid hormone receptor beta (Homo sapiens), sequence (P10828 whole entry, looked up): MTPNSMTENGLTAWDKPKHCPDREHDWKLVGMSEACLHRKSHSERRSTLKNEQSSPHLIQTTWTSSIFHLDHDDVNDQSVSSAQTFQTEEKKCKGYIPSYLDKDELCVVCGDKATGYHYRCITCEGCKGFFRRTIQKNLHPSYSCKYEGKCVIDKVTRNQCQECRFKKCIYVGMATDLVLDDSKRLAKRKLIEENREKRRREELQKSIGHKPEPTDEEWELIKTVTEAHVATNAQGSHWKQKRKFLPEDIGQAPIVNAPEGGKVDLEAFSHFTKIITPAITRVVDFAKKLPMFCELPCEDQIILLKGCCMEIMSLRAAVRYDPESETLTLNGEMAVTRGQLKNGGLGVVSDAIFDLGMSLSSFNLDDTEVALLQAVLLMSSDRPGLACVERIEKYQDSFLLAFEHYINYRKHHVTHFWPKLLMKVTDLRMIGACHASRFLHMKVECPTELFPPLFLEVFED
Retinoic acid receptor RXR-alpha (Homo sapiens), sequence (P19793 whole entry, looked up): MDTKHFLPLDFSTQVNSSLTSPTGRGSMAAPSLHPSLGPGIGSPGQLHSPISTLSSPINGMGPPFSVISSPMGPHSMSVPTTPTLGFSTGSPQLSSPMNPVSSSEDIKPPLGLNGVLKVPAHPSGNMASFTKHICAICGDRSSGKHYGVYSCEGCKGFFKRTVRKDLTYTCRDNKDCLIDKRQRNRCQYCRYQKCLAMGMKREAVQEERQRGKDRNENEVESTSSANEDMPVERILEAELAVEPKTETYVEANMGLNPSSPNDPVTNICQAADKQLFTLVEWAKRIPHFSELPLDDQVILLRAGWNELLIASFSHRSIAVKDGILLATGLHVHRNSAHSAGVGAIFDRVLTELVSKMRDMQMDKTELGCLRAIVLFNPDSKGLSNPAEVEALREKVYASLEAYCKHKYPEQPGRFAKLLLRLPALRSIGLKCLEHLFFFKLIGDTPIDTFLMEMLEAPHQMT
Glutaminase kidney isoform, mitochondrial (Homo sapiens), sequence (O94925 whole entry, looked up, canonical isoform): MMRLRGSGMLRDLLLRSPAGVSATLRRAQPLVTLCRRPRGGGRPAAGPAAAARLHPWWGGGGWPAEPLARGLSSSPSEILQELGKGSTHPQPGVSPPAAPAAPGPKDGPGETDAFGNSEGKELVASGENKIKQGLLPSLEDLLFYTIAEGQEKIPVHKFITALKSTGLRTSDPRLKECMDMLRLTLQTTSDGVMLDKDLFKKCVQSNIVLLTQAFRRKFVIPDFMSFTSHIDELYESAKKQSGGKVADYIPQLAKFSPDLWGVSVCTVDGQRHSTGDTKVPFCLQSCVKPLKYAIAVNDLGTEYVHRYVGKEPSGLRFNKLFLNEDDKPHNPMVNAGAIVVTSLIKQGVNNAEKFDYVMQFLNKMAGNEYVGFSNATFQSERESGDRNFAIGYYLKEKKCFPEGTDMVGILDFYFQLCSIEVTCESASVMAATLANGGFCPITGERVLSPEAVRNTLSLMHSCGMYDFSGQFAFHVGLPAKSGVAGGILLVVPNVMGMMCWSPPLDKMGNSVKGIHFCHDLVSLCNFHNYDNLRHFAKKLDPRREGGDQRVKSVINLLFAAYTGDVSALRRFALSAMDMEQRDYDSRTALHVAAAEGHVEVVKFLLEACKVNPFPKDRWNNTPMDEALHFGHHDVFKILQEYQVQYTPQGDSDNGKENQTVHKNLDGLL
Voltage-gated inwardly rectifying potassium channel KCNH2 (Homo sapiens), sequence (Q12809 whole entry, looked up): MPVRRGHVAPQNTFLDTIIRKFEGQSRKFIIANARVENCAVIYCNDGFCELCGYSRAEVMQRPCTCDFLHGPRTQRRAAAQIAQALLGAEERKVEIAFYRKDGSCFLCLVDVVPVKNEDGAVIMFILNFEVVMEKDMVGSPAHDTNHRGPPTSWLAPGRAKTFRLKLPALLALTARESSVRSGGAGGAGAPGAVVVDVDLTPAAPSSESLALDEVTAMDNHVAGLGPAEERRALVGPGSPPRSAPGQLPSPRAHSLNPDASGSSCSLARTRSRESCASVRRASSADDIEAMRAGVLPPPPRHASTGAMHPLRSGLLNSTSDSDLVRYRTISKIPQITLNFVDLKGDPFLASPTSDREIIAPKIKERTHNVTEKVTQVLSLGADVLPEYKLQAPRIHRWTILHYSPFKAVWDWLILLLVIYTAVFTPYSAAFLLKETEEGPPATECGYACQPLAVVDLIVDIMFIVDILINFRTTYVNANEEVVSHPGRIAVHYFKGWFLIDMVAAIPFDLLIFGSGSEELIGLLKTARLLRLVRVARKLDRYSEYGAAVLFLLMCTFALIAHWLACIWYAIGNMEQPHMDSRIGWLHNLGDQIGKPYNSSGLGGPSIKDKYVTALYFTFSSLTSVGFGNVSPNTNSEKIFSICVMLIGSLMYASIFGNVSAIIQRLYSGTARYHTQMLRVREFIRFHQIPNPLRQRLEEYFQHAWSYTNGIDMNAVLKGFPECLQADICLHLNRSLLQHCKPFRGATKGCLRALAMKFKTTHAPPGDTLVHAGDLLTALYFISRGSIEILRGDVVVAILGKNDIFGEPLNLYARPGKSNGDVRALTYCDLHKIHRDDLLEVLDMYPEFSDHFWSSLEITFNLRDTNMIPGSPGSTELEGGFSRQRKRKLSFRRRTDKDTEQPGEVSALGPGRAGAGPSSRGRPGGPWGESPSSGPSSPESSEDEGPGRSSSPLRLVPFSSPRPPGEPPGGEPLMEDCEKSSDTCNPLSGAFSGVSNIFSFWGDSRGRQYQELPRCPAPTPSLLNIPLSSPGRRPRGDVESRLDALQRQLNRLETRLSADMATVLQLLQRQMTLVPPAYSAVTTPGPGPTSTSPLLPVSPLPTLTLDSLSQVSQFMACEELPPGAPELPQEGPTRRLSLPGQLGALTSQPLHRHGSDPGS
Luciferin 4-monooxygenase (Photinus pyralis), sequence (P08659 whole entry, looked up): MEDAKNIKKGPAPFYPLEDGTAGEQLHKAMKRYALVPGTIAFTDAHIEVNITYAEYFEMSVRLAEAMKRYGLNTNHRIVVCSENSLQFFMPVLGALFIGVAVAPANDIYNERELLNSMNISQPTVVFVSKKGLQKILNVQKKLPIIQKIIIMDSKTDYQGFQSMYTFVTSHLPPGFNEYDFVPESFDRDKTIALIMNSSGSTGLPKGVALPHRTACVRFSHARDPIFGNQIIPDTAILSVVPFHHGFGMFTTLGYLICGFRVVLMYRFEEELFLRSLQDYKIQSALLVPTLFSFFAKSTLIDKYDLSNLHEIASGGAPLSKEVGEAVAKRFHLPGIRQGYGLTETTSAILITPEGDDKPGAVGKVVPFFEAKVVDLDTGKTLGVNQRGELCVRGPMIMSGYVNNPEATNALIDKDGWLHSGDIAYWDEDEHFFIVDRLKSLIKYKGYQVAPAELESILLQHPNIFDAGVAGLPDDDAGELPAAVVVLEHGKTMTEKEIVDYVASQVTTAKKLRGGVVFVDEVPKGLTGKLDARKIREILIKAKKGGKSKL

CCN1CCC[C@H]1CNC(=O)c1c(O)c(Cl)cc(Cl)c1OC
inactive and 15.8 µM (active): Potency [1]
inactive: Potency [2] | Potency [3] | Potency [4] | Potency [5] | outcome [6]

CCCCNc1ccc(C(=O)OCCN(C)C)cc1
inactive: Potency [1] | Potency [2] | Potency [3] | Potency [4] | outcome [6]

COc1ccc(CN(CCN(C)C)c2ccccn2)cc1
1.42%: max response [7]
active: Potency [1] 12.6 µM and 14.1 µM and 8.91 µM
inactive: max response [8] 2.77% | activity change % (negative = inhibition) [9] -10.9% | Potency [2] | Potency [3] | Potency [4] | Potency [5] | outcome [6]

Cc1ccc(S(=O)(=O)NC(=O)NN2CCCCCC2)cc1
inactive: max response [8] -7.05% | activity change % (negative = inhibition) [9] 5.89% | Potency [1] | Potency [2] | Potency [4] | Potency [10] | outcome [6]
-4.69%: max response [7]

CCN(Cc1ccncc1)C(=O)C(CO)c1ccccc1 (stereo not drawn)
inactive: Potency [1] | Potency [2] | Potency [3] | Potency [10] | Potency [5] | outcome [6]

CC(=O)[C@]1(O)Cc2c(O)c3c(c(O)c2[C@@H](O[C@H]2C[C@H](N)[C@H](O)[C@H](C)O2)C1)C(=O)c1ccccc1C3=O
active: Potency [1] 10 µM | Potency [3] 32.2 µM | Potency [10] 0.0999 µM
inactive: Potency [2] | Potency [4] | outcome [6]

CCN1CCc2nc(N)oc2CC1
inactive: Potency [1] | Potency [2] | Potency [3] | Potency [4] | outcome [6]

O=c1[nH]c(=O)n([C@H]2C[C@H](O)[C@@H](CO)O2)cc1Br
11.1%: max response [7]
inactive: max response [8] 7.58% | activity change % (negative = inhibition) [9] 7.23% | Potency [1] | Potency [2] | Potency [3] | outcome [6]
active: Potency [4] 4.05 µM | Potency [10] 7.94 µM

Nc1ncn([C@@H]2O[C@H](CO)[C@@H](O)[C@H]2O)c(=O)n1
inactive: max response [8] 19.1% | Potency [2] | Potency [10] | Potency [5] | outcome [6]
-15%: max response [7]

C=CCc1ccccc1OCC(O)CNC(C)C (stereo not drawn)
inactive: Potency [2] | Potency [3] | Potency [4] | Potency [5] | outcome [6]
inactive and 11.2 µM (active): Potency [1]

COc1ccc(CCN(C)CCCC(C#N)(c2cc(OC)c(OC)c(OC)c2)C(C)C)cc1OC (stereo not drawn)
inactive: Potency [2] | Potency [3] | Potency [4] | Potency [5] | outcome [6]
active: Potency [1] 11.2 µM and 2 µM

COC(=O)C1=C(C)NC(C)=C(C(=O)OC(C)(C)CN(C)CCC(c2ccccc2)c2ccccc2)C1c1cccc([N+](=O)[O-])c1 (stereo not drawn)
inactive: Potency [2] | Potency [10] | Potency [5] | outcome [6]
active: Potency [1] 0.891 µM | Potency [4] 22.8 µM

CCO/C([O-])=N/c1c[n+](N2CCOCC2)no1
inactive: Potency [1] | Potency [2] | Potency [4] | Potency [5] | outcome [6]

NC/C=C/C(=O)O
inactive: Potency [1] | Potency [2] | Potency [4] | Potency [5] | outcome [6]

CCn1cc(C(=O)O)c(=O)c2cc3c(cc21)OCO3
inactive: Potency [1] | Potency [2] | Potency [4] | Potency [5] | outcome [6]

CCCOc1ccccc1-c1nc2n[nH]nc2c(=O)[nH]1
inactive: Potency [1] | Potency [2] | Potency [4] | Potency [5] | outcome [6]

CCN(CC)CCOCCOC(=O)C1(c2ccccc2)CCCC1
inactive: Potency [2] | Potency [4] | Potency [10] | Potency [5] | outcome [6]
active: Potency [1] 12.6 µM

CCn1ccnc1CC1COc2ccccc2O1 (stereo not drawn)
inactive: Potency [1] | Potency [2] | Potency [4] | Potency [5] | outcome [6]

CC1=NS(=O)(=O)c2cc(Cl)ccc2N1
inactive: Potency [1] | Potency [2] | Potency [3] | outcome [6]

CCn1nc(C(=O)O)c(=O)c2cc3c(cc21)OCO3
inactive: Potency [1] | Potency [2] | Potency [4] | Potency [10] | Potency [5] | outcome [6]

COC(=O)[C@H]1[C@H]2C[C@@H]3c4[nH]c5cc(OC)ccc5c4CCN3C[C@H]2C[C@@H](OC(=O)c2cc(OC)c(OC)c(OC)c2)[C@@H]1OC
inactive: Potency [2] | Potency [10] | outcome [6]
active: Potency [1] 2.82 µM and 5.01 µM and 794 nM

C#CCN(C)CCCOc1ccc(Cl)cc1Cl
inactive: Potency [4] | Potency [10] | Potency [5] | outcome [6]
active: Potency [1] 12.6 µM

C[n+]1cc2c3c(ccc2c2ccc4cc5c(cc4c21)OCO5)OCO3
inactive: Potency [1] | outcome [6]
active: Potency [2] 7.21 µM | Potency [4] 8.09 µM | Potency [10] 15.8 µM

CN(C(=O)CCCOc1ccc2[nH]c(=O)ccc2c1)C1CCCCC1
inactive: Potency [1] | Potency [2] | Potency [10] | Potency [5] | outcome [6]

CCOC(=O)C1=C(C)NC(C)=C(C(=O)OC)C1c1cccc([N+](=O)[O-])c1 (stereo not drawn)
inactive: Potency [1] | Potency [2] | Potency [10] | Potency [5] | outcome [6]

CCCCCN(CCCCC)C(=O)C(CCC(=O)O)NC(=O)c1ccc(Cl)c(Cl)c1 (stereo not drawn)
inactive: Potency [1] | Potency [2] | Potency [4] | Potency [10] | Potency [5] | outcome [6]

COCCc1ccc(OCC(O)CNC(C)C)cc1 (stereo not drawn)
inactive: Potency [1] | Potency [2] | Potency [5] | outcome [6]

CC(C(=O)O)c1ccc(CC2CCCC2=O)cc1 (stereo not drawn)
inactive: Potency [1] | Potency [2] | Potency [4] | Potency [10] | Potency [5] | outcome [6]

Reference: PubChem BioAssay (NCATS)
